# Tb hexokinase = blocks Trypanosoma brucei hexokinase 1 activity; 220,000 compounds, 0.11% hits; recombinant TbHK1, G6PDH-coupled NADH A340; inhibition, % at 10 µM;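 active = inhibition of 50% or more in the single-dose primary screen; inactive = inhibition below 50%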
# Efa HMGR inh = E. faecalis class II HMG-CoA reductase inhibition; purified E. faecalis HMGR, NADPH absorbance 340 nm kinetic; inhibition, % at 10 µM; 190,000 compounds, 0.41% hits;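 active = inhibition above a set limit, the median over all tested compounds plus 3 SD, cut at about 9.5% in these data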;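 also: enzyme runs in reverse so mevalonate oxidation gives rising NADPH absorbance; 0% = complete reaction with DMSO and 100% = background rate lacking mevalonate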
# DTT redox prof = compounds producing H2O2 with reducing agent – biochemical, NIH compound library profiling, artefact control for MLSCN library redox annotation, primary screen. 200,000 compounds, 0.03% hits. DTT-dependent redox cycling H2O2, phenol red/HRP absorbance; 100% = 100 µM peroxide control, 0% = buffer. AID 878. activation, % at 10 µM;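 active = activation of at least 50% relative to the plate's high and low controls in the primary single-dose screen; inactive = activation below 50%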;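 also: compound incubated with DTT at 0.8 mM final as the reducing agent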
# p-CIP stab down = p/CIP protein destabilization. Q05BA5. decrease of EGFP signal, % at 10 µM. 290,000 compounds, 0.01% hits. F442A p/CIP-EGFP cells, EGFP fluorescence, 16 h;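 active = EGFP signal decrease of at least 30% at 10 µM or well 3 SD below plate mean, unless failing retest; inactive = the rest, including hits failing retest or dose response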
# p97 inhibitor = inhibitors of human p97 ATPase; recombinant p97 ATPase, Kinase-Glo ATP luminescence, 3 h; 220,000 compounds, 0.42% hits; P55072; inhibition, % at 8 µM; in the data active = inhibition above about 15%;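 also: 0% = DMSO vehicle and 100% = wells lacking enzyme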
# Target sequence (P55072 whole entry, looked up): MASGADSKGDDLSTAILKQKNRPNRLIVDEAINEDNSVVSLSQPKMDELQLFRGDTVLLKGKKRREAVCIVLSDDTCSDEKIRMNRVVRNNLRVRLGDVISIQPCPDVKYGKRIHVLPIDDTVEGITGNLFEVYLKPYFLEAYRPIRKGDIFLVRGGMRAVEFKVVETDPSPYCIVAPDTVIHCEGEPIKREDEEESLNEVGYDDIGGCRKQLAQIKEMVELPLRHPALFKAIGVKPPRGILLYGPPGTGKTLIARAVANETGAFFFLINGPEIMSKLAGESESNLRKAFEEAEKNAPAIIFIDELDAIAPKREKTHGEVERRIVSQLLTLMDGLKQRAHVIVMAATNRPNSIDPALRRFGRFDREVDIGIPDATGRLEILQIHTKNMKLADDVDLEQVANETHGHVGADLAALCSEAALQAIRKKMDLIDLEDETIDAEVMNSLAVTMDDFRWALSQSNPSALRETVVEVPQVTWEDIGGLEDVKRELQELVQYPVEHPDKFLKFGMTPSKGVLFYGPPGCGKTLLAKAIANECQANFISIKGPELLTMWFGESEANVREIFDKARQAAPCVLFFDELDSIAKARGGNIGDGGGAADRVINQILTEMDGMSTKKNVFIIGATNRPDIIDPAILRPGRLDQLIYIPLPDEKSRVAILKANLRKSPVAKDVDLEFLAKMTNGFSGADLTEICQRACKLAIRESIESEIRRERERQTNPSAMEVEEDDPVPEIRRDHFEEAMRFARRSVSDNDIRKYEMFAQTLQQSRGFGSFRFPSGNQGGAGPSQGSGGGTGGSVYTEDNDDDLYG
# Furin inhibitor = blocks human furin protease activity. P09958. purified furin, fluorogenic substrate cleavage. inhibition, % at 20 µM or 30 µM. 220,000 compounds, 0.061% hits. AID 463115; in the data active = inhibition above about 25%
# p97 confirm = human p97 ATPase inhibition, confirmation. 760 compounds, 44% hits. inhibition, % at 8 µM. recombinant p97 ATPase, Kinase-Glo ATP luminescence. shares compounds with p97 inhibitor;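 active = percent inhibition of p97 ATPase above a set limit, the primary screen's mean plus 3 SD, cut at about 15% in these data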;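 also: 0% = DMSO wells and 100% = wells lacking p97 protein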
# The depositor's hits bear a star; nt = not tested or not shown. Hits are enriched below; roughly 0.74% of the tested compounds scored in any of these assays.
SMILES,Tb hexokinase,Efa HMGR inh,DTT redox prof,p-CIP stab down,p97 inhibitor,Furin inhibitor,p97 confirm
COc1ccc(-c2nc(-c3cccs3)c(-c3cccs3)[nH]2)cc1O,-17.7,-0.9,-0.6,-2.0,15.3*,-42.7,26.1*
Cc1cc(/C=N/NC(N)=S)c(O)c(/C=N/NC(N)=S)c1,-6.4,nt,nt,-80.0,19.1*,-27.2,20.1*
COc1cc(C2NC(=S)NC(c3ccccc3)=C2C(C)=O)cc(Cl)c1OCC(=O)O (stereo not drawn),-16.8,-3.2,1.7,-0.5,3.2,-21.0,nt
N/C(=N\OC(=O)CN1C(=O)c2ccccc2C1=O)c1ccc(Cl)cc1,0.3,0.5,-1.0,-11.0,3.2,-20.4,nt
CCOC(=O)c1cc([N+](=O)[O-])c([N+](=O)[O-])cc1NC(C)=O,-16.8,4.4,0.5,-5.6,15.8*,0.2,35.3*
N#Cc1ccccc1NC(=O)C1SC(=Nc2ccccc2)C(C(=O)Nc2ccc(Cl)cc2)=C1N (stereo not drawn),-7.8,-0.8,0.2,-0.9,9.2,-21.8,nt
NNc1nc2c(-c3ccc(Cl)cc3)nnn2c2ccccc12,-10.0,-5.4,-2.4,-152.8,2.0,-29.1,nt
CC(=O)N(C(C)=O)c1nc(-c2ccccc2)cn1/N=C/c1cccc([N+](=O)[O-])c1,-17.9,nt,nt,5.3,17.8*,-10.6,23.6*
Cc1cccc(NC(=O)C(CCC(N)=O)NC(=O)OCc2ccccc2)c1 (stereo not drawn),nt,nt,nt,-5.4,nt,nt,nt
O=C(Nc1ccc2nc(-c3ccco3)c(-c3ccco3)nc2c1)NC1CC1,-0.6,2.1,-0.1,2.7,30.6*,-2.7,24.5*
Cc1ccc(-c2nnn3c2nc(Cl)c2ccccc23)cc1,0.6,-0.2,-0.2,11.9,16.7*,-19.0,8.1
CC(=O)C1=C(C)OC2(O)c3ccccc3C(=O)C12O (stereo not drawn),-7.6,nt,nt,-0.7,20.0*,-16.7,7.7
CC1CC(C)(C)NC(=S)N1CCC(=O)N1CCN(c2ccccc2)CC1 (stereo not drawn),0.2,-0.9,-0.8,-14.4,15.2*,-29.9,2.7
O=C(OCC(=O)N1CCN(c2ccccc2)CC1)c1cc(Cl)ccc1[N+](=O)[O-],nt,nt,nt,-20.4,nt,nt,nt
COc1ccccc1NC(=O)Cc1nnc(SCC(=O)NC2=NCCS2)n1C,nt,nt,nt,-16.5,nt,nt,nt
O=C(N/N=C/c1ccc(O)cc1)c1ccncc1,nt,nt,nt,-14.8,nt,nt,nt
O=C(O)CCCC(=O)N1CCOCCOCCOCCOCC1,nt,nt,nt,-12.2,nt,nt,nt
Oc1ccc(NC(=S)N=Nc2c(O)[nH]c3ccc(Br)cc23)cc1,-3.4,-0.1,-0.2,14.0,20.8*,-9.7,21.4*
CC(C)N(C(=O)Nc1ccc2nsnc2c1)C(C)C,-10.2,-5.0,-0.1,-9.6,42.0*,-25.9,16.6*
CC(C)(C)NC(=O)COC(=O)c1ccccc1C(=O)c1ccccc1,-8.9,0.1,0.1,4.4,1.2,-8.9,nt
CCCCS(=O)(=O)N1CCC(C(=O)NCC2CCCO2)CC1 (stereo not drawn),nt,nt,nt,8.4,nt,nt,nt
CC1CCN(c2cc(C#N)c(C#N)cc2[N+](=O)[O-])CC1,-5.3,3.0,1.9,-18.1,-1.3,-9.5,nt
CN(C)S(=O)(=O)c1cccc(NC(=O)c2cc(-c3cccs3)nn2-c2ccccc2)c1,-6.8,-3.9,0.2,-21.1,25.9*,-23.0,5.5
N#Cc1cccnc1Oc1ccccc1,1.1,nt,nt,-7.9,6.4,-10.7,nt
CCCCn1c(NC(=O)c2ccco2)c(S(=O)(=O)c2ccc(C)cc2)c2nc3ccccc3nc21,-4.3,4.5,5.5,-12.6,27.0*,-13.6,8.3
SMILES,Tb hexokinase,Efa HMGR inh,DTT redox prof,p-CIP stab down,p97 inhibitor,Furin inhibitor,p97 confirm
CCCn1nc([N+](=O)[O-])c(C(C#N)c2nc3ccccc3o2)c(Cl)c1=O (stereo not drawn),4.9,-6.4,0.9,5.7,2.0,-5.5,nt
CCCCn1c(NS(=O)(=O)c2ccccc2)c(S(=O)(=O)c2ccc(C)cc2)c2nc3ccccc3nc21,5.7,-2.2,99.8*,-8.6,25.3*,1.3,28.6*
CCn1c(=O)c([N+](=O)[O-])c(NCc2ccco2)c2ccccc21,-18.5,nt,nt,-3.3,1.9,-7.0,nt
Cc1ccc(S(=O)(=O)N2CCC(N3CCC(C)CC3)CC2)cc1,nt,nt,nt,3.5,nt,nt,nt
COc1ccc(NC(=S)Nc2ccc3nsnc3c2)cc1,-8.9,4.2,0.6,2.0,37.6*,-18.6,18.5*
Cc1ccc2[nH]c(=O)c(CN(CCCN(C)C)C(=O)Nc3ccc(F)cc3)cc2c1,-0.7,-7.0,-1.2,14.1,15.7*,-11.7,4.2
Nn1cnnc1N/N=C\c1ccc(-c2ccccc2[N+](=O)[O-])o1,4.0,7.0,6.2,8.6,27.3*,-6.0,6.6
CC(C)C[C@@H](CN=[N+]=[N-])N1CCN(C)CCC1=O,nt,nt,nt,-3.3,nt,nt,nt
N#Cc1c(-c2ccccc2)c(-c2ccccc2)nn(CC(=O)NNC(=O)Nc2ccc(Cl)cc2)c1=O,-6.3,nt,nt,2.2,31.4*,-17.4,26.8*
CCn1ncc(S(=O)(=O)N2CCN(c3cccc(OC)c3)CC2)c1C,nt,nt,nt,5.0,nt,nt,nt
CCOC(=O)C1CCCN(S(=O)(=O)c2cn(C)c(=O)n(C)c2=O)C1 (stereo not drawn),3.0,-2.2,0.2,-0.2,16.8*,-4.6,3.2
CCOC(=O)CC(C#N)c1c[nH]c2ccccc12 (stereo not drawn),4.8,-1.4,0.6,-7.1,15.6*,-21.4,8.5
O=C(NNc1cc(N2CCOCC2)nc(N2CCOCC2)n1)c1ccc([N+](=O)[O-])cc1,-6.3,-5.9,-0.5,-7.2,22.5*,-0.9,7.1
O=C(NC1(O)C(=O)c2ccccc2C1=O)c1c(Cl)cccc1Cl,-5.9,nt,nt,-3.8,19.8*,-21.7,40.6*
CCCCn1c(NC(=O)c2ccc(Br)o2)c(S(=O)(=O)c2ccccc2)c2nc3ccccc3nc21,-22.2,-6.9,0.2,-10.9,45.5*,-11.4,21.7*
Cc1cc(-c2n[nH]c(=S)n2/N=C/C=C/c2ccco2)n[nH]1,-62.2,nt,nt,6.9,24.2*,-8.5,9.2
COc1cc(C(=O)N(C)CC2CCN(CCc3cccc(C(F)(F)F)c3)CC2)ccc1C,nt,nt,nt,-1.3,nt,nt,nt
COc1cc(NC(=O)C2CC(c3cccc(Br)c3)=NO2)cc(OC)c1OC (stereo not drawn),nt,nt,nt,-11.0,nt,nt,nt
CCCN1CCC(=NNc2ccc(C(=O)O)cc2)CC1,-1.8,0.7,-0.2,1.6,-3.0,-17.0,nt
COc1ccc(NC(=O)N(CCCN(C)C)Cc2cc3cc(OC)ccc3[nH]c2=O)cc1,-14.8,5.3,0.3,-15.3,3.4,-26.6,nt
O=[N+]([O-])c1cccc(/C=N/n2c(-c3cccnc3)n[nH]c2=S)c1,18.4,-0.2,0.6,0.1,6.3,-10.2,nt

# Screening results: PubChem BioAssay, several laboratories
